Experimental findings from ChEMBL document CHEMBL3988442, “University of Dundee, Small-Polar-MMV Screening Library” (2021) are described below.

Each structure is given as a SMILES string.

This assay addresses AMP-activated protein kinase, AMPK (Homo sapiens) (UniProt P54646+O43741+P54619+Q9UGJ0+Q9Y478+Q13131+Q9UGI9). The assay is described as follows: AMP-dependent Kinase enzyme assay. An in vitro enzyme assay that detects ADP turnover that is directly proportional to AMPK activity. This uses naive AMPK that is activated during the assay with MK-8722. In kind it is functional. Details: scale not given: direction of the effect not stated beside the values. To be noted: 30 µM.

In the case of `COCCN1CC(=O)N2CC[C@@H](O)C[C@H]2C1=O`, the Percent Effect was -8.25%.
As for `CCC(Nc1ccc(CCN2CCCCC2)cc1)C(N)=O` (stereo not given), the figure is -12.9%; as for `CC1(C)CC(CN2CCC3(CCC(=O)N(C4CCC4)C3)CC2)CCO1` (stereo not given), -1.15%; as for `CCN(CC)C1CCN(c2ncnc3c2CCN(C(=O)C2CC2)C3)C1` (stereo not given), -3.94%.
On to `Cn1cc(N2CCN(c3ccc(C#N)cc3Br)CC2=O)cn1`, for which the Percent Effect was -4.14%.
With `N#CCCN(C(=O)CCc1cscn1)c1ccc2c(c1)OCCO2`, the Percent Effect is -3.58%.
Next, `c1csc(CN(Cc2ccsc2)CC2CCCO2)n1` (stereo not given): 5.59%; `CC(=O)Nc1ccc(CN2C[C@H]3CC[C@@H]2CN(c2ncccn2)C3)cc1`: 13%; `CCN(Cc1ccoc1)C(=O)Nc1ccccc1CN1CCOCC1`: 4.22%.
As for `O=C(c1cnn2ccccc12)N1CCCC(OCc2ccccn2)C1` (stereo not given), the figure is 14.8%.
As for `O=C(Cn1[nH]c2ccccc2c1=O)N1CCCC(CC2CC2)(C(=O)O)C1` (stereo not given), the figure is -3.39%; as for `CN(Cc1ccc2c(c1)OCO2)Cc1cscn1`, -5.54%; as for `Cc1nccc(CN2Cc3nccn3CC2c2ccccc2)n1` (stereo not given), 15%.
As for `COc1ccc(CN(C)Cc2c(C)noc2C)c(Cl)c1OC`, the Percent Effect stood at 6%.
As for `CC(C)N(CC(=O)Nc1cccc(C(=O)N(C)C)c1)C1CC1`, the figure is 1.38%.
Next, `Cc1cc(=O)n2nc(Oc3cccc(C(N)=O)c3)sc2n1`: -11.1%.
As for `Cc1cc(NC(=O)C2CCN(c3ncccc3C#N)CC2)no1`, the figure is 4.93%.
Turning to `Cc1noc(C)c1CCCNC(=O)Nc1cccc([S+](C)[O-])c1` (stereo not given), the Percent Effect turned out to be 4.42%.
As to `CCc1noc(C(C)N2CCN(Cc3noc(C4CC4)n3)CC2)n1` (stereo not given), the Percent Effect came to 0.498%.
With `CCn1nc(C)cc1C(=O)OCC1CC(=O)N(Cc2ccccc2)C1` (stereo not given), the Percent Effect was 38.6%.
As for `Cc1c(NC(=O)CN2CCN(C3CCCC3)C(=O)C2)cnn1C`, the figure is 2.4%; as for `CC1CCN(C(=O)CCN2Cc3ccccc3C[C@H]2C(N)=O)C1` (stereo not given in full), -7.65%.
Next, `Cc1cc(C)n(CC2CCN(CC(O)CN3CCOCC3)CC2)n1` (stereo not given): -1.36%; `Cc1occc1C(=O)Nc1ccc(C(=O)NC[C@H]2CCCN2)cc1`: -9.02%; `Cc1ccc(N(CCC#N)C(=O)CCc2cscn2)cc1C`: -7.79%.
Take `O=C1CCC2(CCOC2)CN1Cc1nncn1CCc1ccccc1` (stereo not given): the Percent Effect was 14.2%.
As for `Cc1ccc(N2CC[C@@]3(O)CCN(S(C)(=O)=O)C[C@H]3C2)nn1`, the figure is 0.414%; as for `Cc1ccc(CNC(=O)NCc2nccn2C)c(OC(C)(C)C)c1`, 11.3%; as for `CCN(Cc1cccc2c1OCCO2)C(=O)NC(C)(C)C`, -7.11%.
As for `Cc1ccccc1[C@@H]1CN(CCCS(=O)(=O)N(C)C)C[C@H]1C(=O)O`, the figure is -1.92%; as for `O=C(NCCCn1cccn1)C1COCC(=O)N1Cc1ccccc1` (stereo not given), -3.92%; as for `COCCNS(=O)(=O)c1c(C)sc2ccccc12`, -3.2%.
Next, `CC(C)n1ccc(C(=O)OCC2CC(=O)N(Cc3ccccc3)C2)n1` (stereo not given): 7.89%; `CC(C)C(=O)NCCc1nc(-c2ccncc2)n[nH]1`: 10.7%.
Consider `O=c1ccc(S(=O)(=O)N2CCCC2)cn1CC1CCCCO1` (stereo not given), for which the Percent Effect turned out to be 6.91%.
As for `Cc1c(Br)cccc1C(=O)Nc1cc(C(N)=O)n(C)c1`, the figure is 3.87%; as for `COc1ccc(CCN2CCCC(n3cncn3)C2)cc1` (stereo not given), 0.286%; as for `CC(C)(C)NC(=O)CNc1ncccn1`, 91.2%.
As for `CC1CC(NS(=O)(=O)c2ccc(C(F)(F)F)nc2)C1` (stereo not given), the figure is 19.9%; as for `CCc1nc(C)c(C(=O)N[C@@H]2c3ccccc3C[C@@H]2O)o1`, 15.9%.
Next, `COc1ccc2c(c1)OCC(C(=O)NCc1nc3c(s1)CCCC3)C2` (stereo not given): 8.94%; `COc1c(C2CCCN2CC(=O)N(C)Cc2ccco2)c(C)nn1C` (stereo not given): 1.41%.
On to `CCC1(CC)CC(=O)N(CC(O)c2cccc(F)c2)C1=O` (stereo not given), for which the Percent Effect was 12.2%.
As for `CCn1cc(CNCCNc2ncc(Cl)cc2Cl)cn1`, the Percent Effect was determined as 4.84%.
Next, `COCCCC1CCCCN1Cc1cn2cc(C)ccc2n1` (stereo not given): 7.53%.
As for `N#Cc1c(C2CC2)cc(-c2ccc(F)c(F)c2)nc1N`, the figure is 10.4%; as for `CCc1nnc2n1CCN(C(=O)C(C)Oc1cccc(C#N)c1)C2` (stereo not given), 5.56%.
Next, `CN(Cc1cccc(OC(F)(F)F)c1)Cc1cnn(C)c1`: -4.15%; `Cc1ccc(CCCC(=O)N2CC(=O)Nc3cccnc32)s1`: 2.25%; `CC(C)c1ccc(CC(=O)N2CCCC3(CN(C)C(=O)O3)C2)cc1` (stereo not given): 15%.
For the compound `O=C1C(N2CC[C@@H](O)C2)CCCN1Cc1cccc(C(F)(F)F)c1` (stereo not given in full), the Percent Effect is 5.51%.
Next, `Cc1nc(N(C)C)cc(C2(C)CCCNC2)n1` (stereo not given): 10.2%; `COc1c(F)cc(-c2cccc3c2OC(CN)C3)cc1F` (stereo not given): -4.2%.
As for `Cc1[nH]nc(CCC(=O)N2C[C@H]3CC[C@@H]2CN(C(=O)N(C)C)C3)c1C`, the figure is 0.209%.
As for `Cc1ncsc1C(=O)NCCN1CCCCCC1=O`, the figure is -13.5%.
`O=C(CCCn1ccnc1)NC1CCCN(c2ccccc2Cl)C1` (stereo not given): the Percent Effect was 6.12%.
As for `COC(=O)C1CCN(C(=O)Cn2ccc(-c3ccc(F)cc3)n2)CC1`, the figure is -0.768%; as for `CC(Cn1cncc1-c1cnn(Cc2ccccc2)c1)N1CCCCC1` (stereo not given), 7.07%; as for `CCC(O)Cn1nc(-c2ccc(C(=O)O)cc2)cc1-c1ccc(F)cc1` (stereo not given), 12%.
As for `CN1CCCC(c2cccc(-c3ccccc3F)n2)C1` (stereo not given), the figure is 16.2%; as for `C1=C(CNC2CCc3ncnn3C2)COc2ccccc21` (stereo not given), 10.9%.
As for `CCNc1ncc(CN2CCOC(Cc3cccc(OC)c3)C2)cn1` (stereo not given), the figure is 0.956%; as for `COCCCNc1ncnc2c1CCN(C(=O)CC1C=CCC1)CC2` (stereo not given), 11.8%.
Take `Cc1nn(C)c2nc(N(Cc3nccs3)C3CC3)sc12`: the Percent Effect stood at 1.18%.
As for `Cn1cccc1CNCC1CCCn2cc(C(C)(C)C)nc21` (stereo not given), the figure is -0.856%; as for `CCc1cnc(N)nc1NCCC(=O)NC1CCCCC1`, -4.74%; as for `CS(=O)(=O)N1CCN(C(=O)c2cncs2)CC(C(N)=O)C1` (stereo not given), 9.41%.
As for `C[C@@H]1CN(Cc2nc(C(N)=O)no2)CC[C@@]1(O)C1CCOCC1`, the figure is 5.22%; as for `CC(C)c1cc(NCc2csc(C(C)C)n2)nc(N)n1`, -7.72%; as for `CCS(=O)(=O)N1CCN(C(C)c2ncc(-c3ccccc3)o2)CC1` (stereo not given), -3.96%.
Next, `COCCOc1ncccc1NCc1nc2ccccc2n1C`: 7.32%; `Cc1cc(C)c(-n2cccn2)c(CN2CCOCC(CN(C)C)C2)c1` (stereo not given): -0.542%; `CN(C)c1cccc(C(=O)N2CCn3c(nnc3C3CC3)C2)c1`: -2.33%.
As to `Cc1cc(Cl)c(C)c(S(=O)(=O)N2CCN(Cc3ccncc3)CC2)c1Cl`, the Percent Effect was -2.88%.
As for `CCCC(C#N)NC(=O)c1sccc1CC` (stereo not given), the figure is 6.7%; as for `COc1cc(OC)cc(-c2cccc3c2OC(CN)C3)c1` (stereo not given), -5.59%; as for `CN(Cc1ccc(-n2cccn2)cc1)C[C@@H]1CCCN2CCCC[C@H]12`, 5.54%.
As for `Cc1cnn(C2CN(CCOc3ccc(C#N)cc3)C2)c1`, the figure is 5.88%; as for `CCCC1(CO)CCCN(C(=O)CNC(C)=O)C1` (stereo not given), -1.86%.
Next, `Cc1nc[nH]c1CN(C)Cc1cnn(-c2ccc(F)cc2)c1`: 10.8%; `CS(=O)(=O)c1ccc(NC(=O)NCCC2=CCCCC2)cc1`: -2.69%.
With `Cc1csc(N2CCC(CCN3CCCC3=O)CC2)n1`, the Percent Effect was -12.1%.
For the compound `CCN(CC)c1ncccc1CNCc1ccc(Cl)s1`, the Percent Effect is -3.79%.
As for `CC(=O)N1CCC(c2ncc(C(=O)Nc3ccccc3)c(C)n2)CC1`, the figure is 25%; as for `O=C(CC1CC1)N1C[C@@H](O)[C@H](N2CCN(c3ccccc3)CC2)C1`, -9.15%; as for `O=C(Nc1ccccn1)NC1CCN(c2ccccc2OC(F)F)C1` (stereo not given), -0.894%.
As for `Cc1cc(C)n2cc(CN3CCC(N4CCN(C)C4=O)CC3)nc2n1`, the figure is 5.03%; as for `CN(CCc1noc(C2CC2)n1)C(=O)C1(N2CCCC2)CCCC1`, -3.61%.
As for `Cc1ccc(-n2ncc3c2CCCC3N)cc1C` (stereo not given), the figure is 16.9%; as for `O=C1NCCN(Cc2cccnc2)C1CC(=O)N1CCc2n[nH]cc2C1` (stereo not given), -26.7%; as for `Cc1c(C(=O)N(C)C)cccc1N(C)S(C)(=O)=O`, 11.2%.
Turning to `O=C1CN([C@@H]2CC[C@@H](NS(=O)(=O)c3ccccc3)[C@H]2O)CCN1`, the Percent Effect worked out at 11.7%.
As for `CSCC(C)(O)CNS(=O)(=O)c1ccc(Br)cc1` (stereo not given), the figure is -4.9%.
Consider `CCOc1ccccc1-n1c(C2CCC2)n[nH]c1=O`, for which the Percent Effect stood at 13.5%.
As for `CC(C)c1nc(CSc2nnc(-c3cccs3)n2CC(N)=O)no1`, the figure is -6.28%; as for `CC(C)CN(C(=O)Nc1cccc(C(=O)N(C)C)c1)C1CC1`, 0.783%.
As for `CS(=O)(=O)CCC(=O)Nc1ccsc1`, the figure is -6.46%; as for `CC(C)(C)CC(NC(=O)N1CCC(C(N)=O)CC1)C(F)(F)F` (stereo not given), -1.73%.
As for `O=C(NC1CC1)c1nc(Cn2c(C(F)F)nc3ccccc32)no1`, the figure is 10.9%; as for `O=C(C1CCCN(CCc2ccc3c(c2)CCO3)C1)N1CCCC1` (stereo not given), 1.69%.
In the case of `COc1cccc(CCn2ccnc2-c2cn(C3CCNCC3)nn2)c1`, the Percent Effect is -20.9%.
As for `Fc1ccccc1CN1CCC[C@@H](Cn2nnc(-c3cccs3)n2)C1`, the figure is 5.25%; as for `COc1cccc2c1CCCCN2C(=O)c1oc(C)nc1C`, 5.74%; as for `CCN(C)C(=O)c1cccc(S(=O)(=O)NCCc2nc(C)cc(=O)[nH]2)c1`, -5.87%.
As for `CCc1ccc(C(=O)NCC2CCCN2CC)o1` (stereo not given), the Percent Effect turned out to be 0.975%.
As for `CC1CCCCN1C(=O)COc1nc(Cc2ccc(F)cc2)no1` (stereo not given), the figure is 2.51%.
As for `CC(C)CCc1noc(C[S+]([O-])CC(=O)NCc2ccccc2)n1` (stereo not given), the figure is -1.86%; as for `O=S(=O)(NCCc1cn2ccccc2n1)N1CCOCC1`, 3.56%.
`N#Cc1ccc(CN(CC(N)=O)Cc2cccc(F)c2)cc1`: the Percent Effect is -6%.
As for `CN1C[C@]2(CC[C@@H](C(=O)N3CCOCC3)CC2)Oc2ccccc2C1=O`, the figure is 11.1%.
For `COc1ccc(F)c(-c2cc(C(=O)NC3CC3)ccn2)c1`, the Percent Effect is -7.5%.
As for `CCC(C)Oc1ccc(CNCCNC(C)=O)cc1Cl` (stereo not given), the figure is -6.19%; as for `Cc1cnc2c(C(=O)N3CCCC(OCc4ccccn4)C3)cnn2c1` (stereo not given), 4.92%.
Regarding `FC(F)(F)c1cc(C2CCCN(Cc3cccnc3)C2)n[nH]1` (stereo not given), the Percent Effect was found to be 5.52%.
Turning to `CN(CCc1ccccn1)C(=O)Nc1cccnc1-n1cccn1`, the Percent Effect is -3.54%.
For the compound `Cc1cc(NCCc2cnccn2)nc(-c2ccccc2O)n1`, the Percent Effect was 19.4%.
In the case of `COC1CCN(c2ccc(F)cc2CN(C)S(C)(=O)=O)CC1`, the Percent Effect was determined as 6.29%.
As for `Cc1ncsc1CCN(C)C(=O)c1ccc(CN2CCCCC2)cc1`, the figure is 5.27%; as for `Fc1ccc(C2(c3noc(CCN4CCCCO4)n3)CCOC2)cc1` (stereo not given), 5.16%; as for `CC1CCCN(c2ncc(-c3ccccc3F)c(-c3nccn3C)n2)C1` (stereo not given), 9.01%.
